In PubChem BioAssay (NCATS):
Results filed as inconclusive are left out. Calls follow the shape of the dose curve; as a rule, active = well fitted curve in either direction with a large enough effect (not every such curve was filed as active); inconclusive = small, poorly fitted or top-dose-only effect, or another doubt; inactive = flat fitted curve, though single readings scatter.

Experiment: AP1 Signaling Pathway (AID 357)
Settings: ME-180 AP-1-bla reporter, EGF-induced, beta-lactamase ratio, 5 h; at 17.2 µM (top of the series) unless noted
How it was run: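 ME-180 cells with beta-lactamase reporter under AP-1 response element, stimulated with EC50 EGF; compounds tested in titration series, 5 h at 37 °C. CCF4 substrate added 2.5 h at room temperature; 460/530 nm emission ratio gave %activity and AC50.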
% is scaled to controls: 0 for no effect and ±100 for the full control effect.

Activity change, negative = inhibition, inactive:
CCOC(=O)N1CCN(/C=C(\C#N)c2nc3ccccc3s2)CC1 -15.9%, Clc1cccc(-c2nn3c(-c4cccc(Cl)c4)nnc3s2)c1 -10.3%, CN1C(=O)c2c(sc3c2CCCC3)NC1c1ccccc1O (stereo not given) -12.2%, Cc1ccc2[nH]c3c(c2c1)CN(C(=O)CN1CC(C)OC(C)C1)CC3 (stereo not given) -2.87%, COc1cc(C(=O)Nc2nccs2)cc(OC)c1OC 12.8%, CCNC(=O)N(C(=O)NCC)n1c(C)nnc1C 6.49%, COc1cc(-c2nn3c(C4CCCCC4)nnc3s2)cc(OC)c1OC -16.1%, COc1ccccc1C1C(C#N)=C(N)Oc2cc(C)n(Cc3ccccn3)c(=O)c21 (stereo not given) -12.5%, Clc1ccc(-c2nn3c(-c4cccc(Cl)c4)nnc3s2)cc1 10.2%, Cc1ccc(C(=O)NCCCNCCCNC(=O)c2ccc(C)nc2)cn1 8.18%, Cc1cc(=O)oc(C)c1C(=O)N1CCN(C)CC1 5.91%, Cc1ccc(N2CN=c3s/c(=C\c4cccnc4)c(=O)n3C2)cc1 -7.29%, COC(=O)CSc1nnc(C)c(=O)[nH]1 0.589%, CCOC(=O)C1=C(C)N=C2SC(C)C(=O)N2C1c1cccc(F)c1 (stereo not given) -17.6%, C=CCNc1nc(-c2cccc(OC)c2O)nc2ccccc12 20.2%, COC(=O)c1n[nH]c2ccccc12 9.29%, COC(=O)C(NC(C)=O)(Nc1ccc(Br)cc1)C(=O)OC 8.16%, Cc1noc(COc2ccccc2OCC(O)CNC(C)(C)C)n1 (stereo not given) 4.01%, Cc1ccc2cc(CNC(C)C)c(=O)[nH]c2c1 3.13%, O=c1c(F)cn(C2CCCO2)c(=O)n1Cc1ccccc1Cl (stereo not given) 0.0939%, CC(NC(=O)NCc1cccnc1)(C(F)(F)F)C(F)(F)F 12.2%, N#Cc1cccc(-n2c(-c3ccccc3)nnc2-c2ccccc2)c1C#N 4.78%, CCOC(=O)C(C)Oc1nc(Oc2ccccc2)nc(N(C)C)n1 (stereo not given) -9.94%, Cc1ccc(C2/C(=C(/O)c3cnn(-c4ccccc4)c3C)C(=O)C(=O)N2CCN2CCOCC2)o1 (stereo not given) -8.72%, CC1(C)Cc2c(C#N)c(N3CCN(C(=O)c4ccccc4)CC3)nc(-c3ccco3)c2CS1 -7.63%, Nn1c(SCC(=O)Nc2ccc3c(c2)OCCO3)nnc1C(F)(F)F 3.25%, CC(=N\O)/C(CN(C)C)=N/O -9.85%, COc1ccccc1N(Cc1cc2cccc(C)c2[nH]c1=O)C(=O)C(C)C -14.8%, Cc1ccc(N2C(=O)[C@@H]3[C@H](C2=O)C2CCCN2[C@@H]3C(=O)c2ccccc2)cc1 (stereo not given in full) -15.8%, CCOC(=O)c1[nH]c2cc3c(cc2c1NC(=O)CN1CCC2(CC1)OCCO2)OCO3 -29.3%, CCn1cc(C(=O)NCC2CCCO2)c(=O)c2cc(F)c(N3CCN(C)CC3)cc21 (stereo not given) -11.4%, N#Cc1c(N)nc(SCC(=O)NCCc2ccccc2)c(C#N)c1-c1cccs1 0.711%, Cc1c(/C(O)=C2/C(=O)C(=O)N(CCCN3CCOCC3)C2c2ccncc2)cnn1-c1ccccc1 (stereo not given) 5.29%, COc1cccc(/C(O)=C2/C(=O)C(=O)N(CCN(C)C)C2c2ccc(Br)cc2)c1 (stereo not given) -1.11%, COc1cccc(C2/C(=C(\O)c3ccc4c(c3)OCCO4)C(=O)C(=O)N2CCCN(C)C)c1OC (stereo not given) 4.3%, CCOC(=O)c1cnn2c1[nH]c(=O)c1ccccc12 -8.34%, Cn1ncc2nc[nH]c(=O)c21 0.993%, CCOC(=O)C(C(=O)OCC)N(C#N)c1nc(SC)nc(N(C)C)n1 -8.06%, CCOC(=O)c1c(C)n(C)c2ccc(OC)c(NC(=O)CN3CCCCC3)c12 -11.4%, Cc1cc(C)c(NC(=O)OCCN2CCOCC2)c(C)c1 4.21%

Experiment: NFAT Signaling Pathway (AID 444);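 also: carbachol stimulus at about its EC50 of 1 µM final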
Settings: Jurkat NFAT-bla M1, carbachol, beta-lactamase ratio, 5 h; at 17.2 µM (top of the series) unless noted
How it was run: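 Jurkat cells carrying an NFAT-driven β-lactamase reporter and co-transfected muscarinic M1 receptor were treated with compound plus carbachol (1 uM final, an EC50 level) for 5 h at 37 °C. CCF4 loading followed for 1 h at RT; 460/530 nm ratio gave %activity.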

Activity change, negative = inhibition, inactive:
CCOC(=O)N1CCN(/C=C(\C#N)c2nc3ccccc3s2)CC1 13.1%, Clc1cccc(-c2nn3c(-c4cccc(Cl)c4)nnc3s2)c1 1.34%, CN1C(=O)c2c(sc3c2CCCC3)NC1c1ccccc1O (stereo not given) -10.9%, Cc1ccc2[nH]c3c(c2c1)CN(C(=O)CN1CC(C)OC(C)C1)CC3 (stereo not given) -2.75%, COc1cc(C(=O)Nc2nccs2)cc(OC)c1OC -2.54%, CCNC(=O)N(C(=O)NCC)n1c(C)nnc1C -11.9%, COc1cc(-c2nn3c(C4CCCCC4)nnc3s2)cc(OC)c1OC 10.4%, COc1ccccc1C1C(C#N)=C(N)Oc2cc(C)n(Cc3ccccn3)c(=O)c21 (stereo not given) -9.78%, Clc1ccc(-c2nn3c(-c4cccc(Cl)c4)nnc3s2)cc1 -4.86%, Cc1ccc(C(=O)NCCCNCCCNC(=O)c2ccc(C)nc2)cn1 -5.81%, Cc1cc(=O)oc(C)c1C(=O)N1CCN(C)CC1 17.3%, Cc1ccc(N2CN=c3s/c(=C\c4cccnc4)c(=O)n3C2)cc1 -22.3%, COC(=O)CSc1nnc(C)c(=O)[nH]1 3.42%, CCOC(=O)C1=C(C)N=C2SC(C)C(=O)N2C1c1cccc(F)c1 (stereo not given) 7.16%, C=CCNc1nc(-c2cccc(OC)c2O)nc2ccccc12 4.81%, COC(=O)c1n[nH]c2ccccc12 15.6%, COC(=O)C(NC(C)=O)(Nc1ccc(Br)cc1)C(=O)OC -1.04%, Cc1noc(COc2ccccc2OCC(O)CNC(C)(C)C)n1 (stereo not given) -1.96%, Cc1ccc2cc(CNC(C)C)c(=O)[nH]c2c1 -10.3%, O=c1c(F)cn(C2CCCO2)c(=O)n1Cc1ccccc1Cl (stereo not given) -19.1%, CC(NC(=O)NCc1cccnc1)(C(F)(F)F)C(F)(F)F -2.79%, N#Cc1cccc(-n2c(-c3ccccc3)nnc2-c2ccccc2)c1C#N 5.67%, CCOC(=O)C(C)Oc1nc(Oc2ccccc2)nc(N(C)C)n1 (stereo not given) 11%, Cc1ccc(C2/C(=C(/O)c3cnn(-c4ccccc4)c3C)C(=O)C(=O)N2CCN2CCOCC2)o1 (stereo not given) 16.8%, CC1(C)Cc2c(C#N)c(N3CCN(C(=O)c4ccccc4)CC3)nc(-c3ccco3)c2CS1 -24.6%, Nn1c(SCC(=O)Nc2ccc3c(c2)OCCO3)nnc1C(F)(F)F -1.93%, CC(=N\O)/C(CN(C)C)=N/O 13%, COc1ccccc1N(Cc1cc2cccc(C)c2[nH]c1=O)C(=O)C(C)C 11.3%, Cc1ccc(N2C(=O)[C@@H]3[C@H](C2=O)C2CCCN2[C@@H]3C(=O)c2ccccc2)cc1 (stereo not given in full) 9.36%, CCOC(=O)c1[nH]c2cc3c(cc2c1NC(=O)CN1CCC2(CC1)OCCO2)OCO3 6.91%, CCn1cc(C(=O)NCC2CCCO2)c(=O)c2cc(F)c(N3CCN(C)CC3)cc21 (stereo not given) -20.1%, N#Cc1c(N)nc(SCC(=O)NCCc2ccccc2)c(C#N)c1-c1cccs1 15.3%, Cc1c(/C(O)=C2/C(=O)C(=O)N(CCCN3CCOCC3)C2c2ccncc2)cnn1-c1ccccc1 (stereo not given) -3.84%, COc1cccc(/C(O)=C2/C(=O)C(=O)N(CCN(C)C)C2c2ccc(Br)cc2)c1 (stereo not given) 20.3%, COc1cccc(C2/C(=C(\O)c3ccc4c(c3)OCCO4)C(=O)C(=O)N2CCCN(C)C)c1OC (stereo not given) 5.21%, CCOC(=O)c1cnn2c1[nH]c(=O)c1ccccc12 9.32%, Cn1ncc2nc[nH]c(=O)c21 -1.7%, CCOC(=O)C(C(=O)OCC)N(C#N)c1nc(SC)nc(N(C)C)n1 -23.5%, CCOC(=O)c1c(C)n(C)c2ccc(OC)c(NC(=O)CN3CCCCC3)c12 -1.27%, Cc1cc(C)c(NC(=O)OCCN2CCOCC2)c(C)c1 -5.81%
